Test [1] is described as follows: compounds binding Alexa647 anti-His antibody – biochemical, small-molecule microarray, 635 nm fluorescence, artefact control for SMM control protein annotation, primary screen (AID 1128).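 Note: score merges feature fluorescence with signal-to-noise for each printed compound spot.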 The conditions noted are these: higher = more signal.
The subject of test [2] is Human papillomavirus type 1a E7 protein (residues 1-88). The experiment in a line: HPV1a E7 small-molecule binders, primary screen, biochemical, small-molecule microarray, residues 1-88, 635 nm (AID 1129). The conditions noted are these: small-molecule microarray binding, fluorescence 635 nm; higher = more signal.
In test [3] the target is Focal adhesion kinase 1 (Homo sapiens) (UniProt Q05397). As to the kind of experiment: PTK2 protein binding on printed compound slides – biochemical, small-molecule microarray, 635/667 nm fluorescence, BSA, DTT, primary screen (AID 1130).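 Note: composite of spot emission at 667 nm and signal to noise over triplicate slides.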 The following applies: 635 nm fluorescence, higher = more signal.
Test [4] concerns Fibrinogen (Alexa647-labelled). The experiment in a line: Alexa647-fibrinogen binding to printed small molecules – biochemical, small-molecule microarray, 635/667 nm fluorescence, artefact control for SMM control-protein annotation, profiling panel (AID 1131).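 Note: z-score merges 667 nm fluorescence with per-spot signal-to-noise over triplicate slides.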 The following applies: fibrinogen-A647 binding fluorescence, higher = more signal.
Test [5] addresses Follistatin (Homo sapiens) (UniProt P19883). As to the kind of experiment: FST protein binding to printed compounds – biochemical, small-molecule microarray, 635/667 nm fluorescence, primary screen (AID 1132). The following applies: 635 nm fluorescence, higher = more signal.
For test [6], the target named is Fibroblast growth factor 2 (Homo sapiens) (UniProt P09038). The experiment in a line: basic fibroblast growth factor binding to printed compounds – biochemical, small-molecule microarray, 635/667 nm fluorescence, primary screen (AID 1133). The following applies: FGF2, fluorescence 635/667, higher = more signal.
Test [7] can be described thus: JC-1 mitochondrial potential readout, lung cancer cells – cell-based, A549, JC-1 fluorescence, basal, 24 h, 100 nL, profiling panel (AID 1138).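 Note: A549 lung adenocarcinoma cells under basal conditions with no added stimulus; test concentration not given here.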 The conditions noted are these: higher = more signal.
The next test concerns Lefty1. As to the kind of experiment: Lefty1 protein binding to printed compounds – biochemical, small-molecule microarray, 635/667 nm fluorescence, primary screen (AID 1139). The following applies: fluorescence 635/667, higher = more signal.
Test [8] concerns wheat germ agglutinin (Triticum aestivum), Alexa647-labelled. The experiment in a line: Alexa647-WGA lectin binding to printed small molecules – biochemical, small-molecule microarray, 635/667 nm fluorescence, artefact control for SMM control-protein annotation, profiling panel (AID 1140).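 Note: score merges 667 nm feature emission with signal to noise over triplicate slides.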 The conditions noted are these: WGA-A647 binding, 635 nm fluorescence, higher = more signal.

Test [9] addresses Luciferin 4-monooxygenase (Photinus pyralis) (UniProt P08659). The experiment in a line: inhibition of purified Photinus pyralis luciferase – biochemical, luminescence, purified enzyme, 2006 set, primary screen (AID 1141).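 Note: cell-free assay with purified firefly luciferase at 100 ng per well in PBS; test concentration not given here.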 The following applies: purified firefly luciferase, SteadyGlo luminescence, 30 min; higher = more signal, called active from +8 up or from −8 down.
Test [10] deals with Wnt5a (protein binding on small-molecule microarray). The experiment in a line: small molecules binding Wnt5a protein – biophysical, small-molecule microarray, 635/667 nm fluorescence, primary screen (AID 1142).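 Note: fluorescence read at 667 nm with signal to noise per printed feature.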 The conditions noted are these: 635 nm fluorescence, higher = more signal.
Test [11] can be described thus: ATP-based viability of Huh7 replicon cells – cell-based, CellTiter-Glo luminescence, basal, 48 h, cytotoxicity control for HCV replication inhibitor project, primary screen (AID 1143).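 Note: Huh7 hepatoma cells carrying a hepatitis C replication reporter with no stimulus; test concentration not given here.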 The conditions noted are these: higher = more signal, called active from +8 up or from −8 down.
A short description of test [12]: Pseudomonas biofilm growth suppression – PAO1 strain, BacTiter-Glo luminescence, LB-PBS, primary screen (AID 1144). The following applies: P. aeruginosa PAO1 biofilm, 12 h, higher = more signal.
Test [13] in a line: basal CRE-LacZ reporter activity in PC12 – cell-based, unstimulated, primary screen (AID 1145). The conditions noted are these: no forskolin, luminescence, 4.5 h, higher = more signal, called active from +8 up or from −8 down.
Test [14] in a line: forskolin-driven CRE-LacZ activity in PC12 – cell-based, CRE-LacZ reporter, forskolin-stimulated, primary screen (AID 1146).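 Note: PC12 cells with 6xCRE LacZ reporter stimulated by forskolin 10 µM; beta-galactosidase reporter signal reflecting CREB driven transcription.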 The following applies: luminescence, 4.5 h, higher = more signal, called active from +8 up or from −8 down.
The target in test [15] is Streptavidin (Streptomyces avidinii) (UniProt P22629). As to the kind of experiment: compounds binding control protein streptavidin – biophysical, small-molecule microarray, 635/667 nm fluorescence, artefact control for SMM compound annotation, primary screen (AID 1147).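 Note: signal reflects streptavidin binding to arrayed compounds as a control protein.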 The following applies: higher = more signal.
The nature of test [16]: probe aInhba binding on compound microarray – biochemical, small-molecule microarray, 635/667 nm fluorescence, primary screen (AID 1148).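 Note: score merges 667nm spot fluorescence with signal-to-noise for antibody binding to printed compounds.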 The following applies: higher = more signal.
For test [17], the target named is Torsin-1A (Homo sapiens) (UniProt O14656). As to the kind of experiment: TOR1A wild-type binding on microarray – cell lysate, small-molecule microarray, lysate, 635/667 nm, primary screen (AID 1149). The following applies: COS7 hTOR1A-WT lysate, 635 nm fluorescence, higher = more signal.
For test [18] the target is unchanged. The experiment in a line: torsin A mutant lysate binding on microarrays – cell lysate, small-molecule microarray, COS7 lysate, 635/667 nm fluorescence, primary screen (AID 1150).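 Note: score pools 667 nm emission and signal to noise measuring lysate protein binding.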 The following applies: COS7 hTOR1A mutant lysate, 635 nm fluorescence, higher = more signal.
In test [19] the test system is Sonic hedgehog protein (Shh). As to the kind of experiment: Sonic hedgehog microarray binding compounds – biochemical, small-molecule microarray, 635/667 nm fluorescence, primary screen (AID 1151).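 Note: Shh protein binding to compounds spotted on small-molecule microarray slides; score combines spot fluorescence intensity with signal-to-noise across triplicate slides.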 The conditions noted are these: 635 nm fluorescence, higher = more signal.

Activity calls are given as the source filed them. Unless noted, the rule behind the calls is not given here.

Sequence of Luciferin 4-monooxygenase (Photinus pyralis) (P08659 whole entry, looked up): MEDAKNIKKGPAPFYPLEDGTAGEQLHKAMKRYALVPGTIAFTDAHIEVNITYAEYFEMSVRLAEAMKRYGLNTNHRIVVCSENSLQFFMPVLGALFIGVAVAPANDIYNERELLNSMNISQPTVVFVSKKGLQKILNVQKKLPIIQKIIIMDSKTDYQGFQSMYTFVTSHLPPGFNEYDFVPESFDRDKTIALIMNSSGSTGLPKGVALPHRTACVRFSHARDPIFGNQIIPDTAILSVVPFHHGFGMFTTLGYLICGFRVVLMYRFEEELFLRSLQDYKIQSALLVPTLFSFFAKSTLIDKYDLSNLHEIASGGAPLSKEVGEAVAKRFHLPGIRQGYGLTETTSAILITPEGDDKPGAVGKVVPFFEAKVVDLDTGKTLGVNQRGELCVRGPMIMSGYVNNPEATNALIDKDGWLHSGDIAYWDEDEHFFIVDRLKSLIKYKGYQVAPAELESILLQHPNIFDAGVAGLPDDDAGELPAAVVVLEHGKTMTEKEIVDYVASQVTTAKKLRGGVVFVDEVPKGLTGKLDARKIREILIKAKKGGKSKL
Sequence of Focal adhesion kinase 1 (Homo sapiens) (Q05397 whole entry, looked up): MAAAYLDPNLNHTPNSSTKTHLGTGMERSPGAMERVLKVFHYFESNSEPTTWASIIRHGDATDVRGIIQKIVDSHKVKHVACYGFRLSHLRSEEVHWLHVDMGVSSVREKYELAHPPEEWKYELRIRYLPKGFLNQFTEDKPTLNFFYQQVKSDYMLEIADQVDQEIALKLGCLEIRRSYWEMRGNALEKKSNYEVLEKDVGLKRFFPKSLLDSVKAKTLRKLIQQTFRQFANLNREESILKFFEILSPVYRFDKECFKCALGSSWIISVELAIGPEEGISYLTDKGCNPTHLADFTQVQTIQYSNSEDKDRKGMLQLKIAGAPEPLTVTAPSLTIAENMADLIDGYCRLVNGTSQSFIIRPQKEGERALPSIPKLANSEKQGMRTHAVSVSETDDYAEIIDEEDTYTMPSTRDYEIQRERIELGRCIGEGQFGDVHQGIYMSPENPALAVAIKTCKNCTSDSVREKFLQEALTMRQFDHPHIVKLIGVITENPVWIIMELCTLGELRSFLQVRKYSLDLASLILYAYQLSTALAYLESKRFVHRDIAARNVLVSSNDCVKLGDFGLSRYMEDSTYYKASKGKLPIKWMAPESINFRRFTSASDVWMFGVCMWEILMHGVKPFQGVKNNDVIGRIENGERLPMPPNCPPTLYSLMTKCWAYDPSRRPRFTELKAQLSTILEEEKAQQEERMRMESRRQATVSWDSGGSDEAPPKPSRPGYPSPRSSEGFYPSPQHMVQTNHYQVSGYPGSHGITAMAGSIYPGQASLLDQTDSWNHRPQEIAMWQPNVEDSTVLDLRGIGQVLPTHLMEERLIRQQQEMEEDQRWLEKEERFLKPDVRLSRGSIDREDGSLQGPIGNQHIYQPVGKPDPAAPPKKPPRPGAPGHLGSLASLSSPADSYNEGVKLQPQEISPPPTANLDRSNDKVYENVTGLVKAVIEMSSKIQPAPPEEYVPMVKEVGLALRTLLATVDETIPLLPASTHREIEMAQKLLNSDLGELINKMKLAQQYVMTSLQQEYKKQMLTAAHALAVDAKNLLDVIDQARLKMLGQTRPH
Sequence of Torsin-1A (Homo sapiens) (O14656 whole entry, looked up): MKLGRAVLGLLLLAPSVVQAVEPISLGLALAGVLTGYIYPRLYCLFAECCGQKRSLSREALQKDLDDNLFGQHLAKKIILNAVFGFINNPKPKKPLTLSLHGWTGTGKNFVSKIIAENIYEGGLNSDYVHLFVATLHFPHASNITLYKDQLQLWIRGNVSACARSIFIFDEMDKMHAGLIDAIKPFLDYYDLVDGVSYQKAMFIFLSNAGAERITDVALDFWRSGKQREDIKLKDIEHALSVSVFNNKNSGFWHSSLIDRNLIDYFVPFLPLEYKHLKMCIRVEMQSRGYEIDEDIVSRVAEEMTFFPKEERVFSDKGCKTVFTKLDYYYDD
Sequence of Fibroblast growth factor 2 (Homo sapiens) (P09038 whole entry, looked up): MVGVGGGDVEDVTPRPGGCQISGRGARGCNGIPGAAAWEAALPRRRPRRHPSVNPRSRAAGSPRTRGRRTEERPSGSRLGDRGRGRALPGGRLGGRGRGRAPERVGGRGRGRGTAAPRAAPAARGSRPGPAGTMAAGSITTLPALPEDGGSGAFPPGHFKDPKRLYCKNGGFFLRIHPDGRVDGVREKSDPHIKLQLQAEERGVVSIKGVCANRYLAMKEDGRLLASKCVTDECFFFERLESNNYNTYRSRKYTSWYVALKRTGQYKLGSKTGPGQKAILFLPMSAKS
Sequence of Follistatin (Homo sapiens) (P19883 whole entry, looked up): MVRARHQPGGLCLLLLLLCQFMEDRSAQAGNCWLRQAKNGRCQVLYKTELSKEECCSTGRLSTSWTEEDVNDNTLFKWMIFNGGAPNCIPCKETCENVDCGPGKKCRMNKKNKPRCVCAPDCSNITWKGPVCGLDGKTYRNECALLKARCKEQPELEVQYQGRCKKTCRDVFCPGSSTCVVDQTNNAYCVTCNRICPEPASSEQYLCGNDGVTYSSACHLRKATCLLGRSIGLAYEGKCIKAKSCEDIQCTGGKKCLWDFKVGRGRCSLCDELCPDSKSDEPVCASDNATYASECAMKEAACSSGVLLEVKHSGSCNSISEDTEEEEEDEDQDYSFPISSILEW
Sequence of Streptavidin (Streptomyces avidinii) (P22629 whole entry, looked up): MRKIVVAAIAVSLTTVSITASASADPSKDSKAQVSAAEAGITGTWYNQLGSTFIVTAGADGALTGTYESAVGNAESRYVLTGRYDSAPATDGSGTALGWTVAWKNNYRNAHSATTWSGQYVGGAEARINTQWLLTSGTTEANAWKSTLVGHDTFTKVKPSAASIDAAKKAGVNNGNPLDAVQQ

Consider `COc1ccc(O[C@H]2C=C[C@@H](c3ccccc3)O[C@@H]2COC(=O)CCC(C)=NOC[C@@H](C)[C@H](OCc2ccccc2)C(C)C)cc1`, for which the composite z-score in [1] is 0.904; in test [2] it was -0.834; in test [3] it was -0.592; in [4], -1.24; in [5] it was -0.865; in test [6], -0.621. Moreover, the composite z-score is -0.338 in the test with Lefty1; -0.606 in test [8]; -0.348 in test [10]; -0.892 in test [15]; -0.203 in test [16]; -0.416 in the test with Torsin-1A (Homo sapiens) [17]. The results for the composite z-score (with Torsin-1A (Homo sapiens) [18]; in [19]) were -0.632 and -0.155, respectively. Besides, the z-score in [7] is -0.345; in test [9], 1.05 (inactive); in test [11], -1.55 (inactive); in [12], -0.0552 (inactive); in test [13], -0.901 (inactive); in test [14], 0.468 (inactive).
In the case of `COCCCNC(=O)[C@]1(CCC(=O)OC(C)(C)C)N=C(c2ccc(OCCCO)cc2)O[C@@H]1c1ccccc1N=[N+]=[N-]`, the composite z-score is 1.96 in [1]; 1.23 in test [2]; 0.688 in test [3]; 1.03 in test [4]; 1.28 in test [5]; 0.894 in test [6]. The composite z-score in the test on Lefty1 stood at 0.735; in test [8] it was 0.778; in test [10] it was 0.951; in test [15], 1.45; in test [16], 0.283; with Torsin-1A (Homo sapiens) [17] it was 1.54. For the same molecule, the composite z-score is 1.1 with Torsin-1A (Homo sapiens) [18] and -0.2 in test [19]. In addition, the z-score in test [7] is 0.6; in [9], -12 (active); in test [11] it was -1.41 (inactive); in test [12], -1.67 (inactive); in [13], -0.482 (inactive); in [14], -0.478 (inactive).
As to `CC(C)=CCCC(C)=CCON=C1[C@H]2CCn3c(=O)n(Cc4cc5c(cc4Cl)OCO5)c(=O)n3[C@H]2[C@H](O)[C@@H]2O[C@H]12`, the composite z-score in test [1] was 0.321; in test [2], 0.349; in [3], 0.138; in test [4], 0.544; in [5] it was 0.908; in test [6] it was 0.367. The composite z-score in the test with Lefty1 is 0.889; in test [8] it was -0.0863; in test [10], 0.0888; in [15], 0.813; in [16] it was -0.128; with Torsin-1A (Homo sapiens) [17], 1.62. The composite z-score was 0.718 in the test with Torsin-1A (Homo sapiens) [18] and 0.563 in [19]. The z-score was -0.939 in [7]; 0.196 (inactive) in test [9]; 0.148 (inactive) in [11]; 0.138 (inactive) in [12]; 0.336 (inactive) in test [13]; 0.392 (inactive) in test [14].
`CC(CCC(=O)OC[C@H]1O[C@H](C#Cc2ccccc2)C=C[C@@H]1Oc1ccc(C)cc1)=NOC[C@@H](O)COCc1ccco1`: the composite z-score in [1] was -1.01; in test [2], -0.569; in test [3], -1.1; in [4], -2.18; in [5], -2.24; in test [6], -3.21. Besides, the composite z-score in the test on Lefty1 was -2.17; in test [8], -0.452; in test [10] it was -1.52; in [15], -1.78; in [16], -0.446; with Torsin-1A (Homo sapiens) [17], -6.37. Besides, the composite z-score is -5.2 with Torsin-1A (Homo sapiens) [18] and -2.43 in test [19]. The z-score is -0.718 in [7]; -0.889 (inactive) in test [9]; -0.204 (inactive) in [11]; -0.128 (inactive) in test [12]; 3.74 (inactive) in test [13]; 1.9 (inactive) in test [14].
For `CC(=O)OC[C@H]1O[C@H](CCON=C[C@@H](C)[C@H](OCc2ccccc2)C(C)C)C=C[C@@H]1OC(C)=O`, the composite z-score in [1] was -0.508; in test [2] it was 0.193; in test [3], -0.101; in test [4] it was 0.797; in test [5], 0.319; in [6], 0.274. Besides, the composite z-score in the test with Lefty1 was 0.325; in test [8] it was 0.156; in test [10], -0.0629; in [15], 0.133; in test [16], -0.199; with Torsin-1A (Homo sapiens) [17], 0.658. Besides, the composite z-score with Torsin-1A (Homo sapiens) [18] was 0.284; in test [19], 0.372. Besides, the z-score in test [7] was -0.808; in test [9], 1.26 (inactive); in test [11], -0.305 (inactive); in test [12] it was 0.0966 (inactive); in test [13] it was 1.16 (inactive); in test [14], 0.598 (inactive).

The record behind these values is PubChem BioAssay.
